Hit rate of the full screen: of about 5,500 compounds, about 2,000 (36%) were called active. Inconclusive results (about 18%) are left out. Rule as the data show it: active = normalized growth mostly below about 0.91 (no sharp cut-off); inconclusive = no clear call, values can overlap the other calls; inactive = mostly above about 0.92. Some of the results follow.
Test: chemical genetic growth profiling, strain panel (AID 1159580);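 also: tested at 20 µM; growth read once vehicle control cultures reached saturation at 30 °C; 1 = growth at the plate median or of vehicle wells; lower values mean less growth of the strain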
Details: growth OD

Measured: normalized growth

OC[C@@H](O)[C@@H](O[C@@H]1O[C@H](CO)[C@@H](O)[C@H](O)[C@H]1O)[C@H](O)[C@@H](O)CO
inactive: S. cerevisiae deletion strains, locus YJR075W, strain HOC1, hits give low values 1.01 | S. cerevisiae deletion strains, locus YKL009W, strain mrt4, hits give low values 1.02 | S. cerevisiae deletion strains, locus YKL068W, hits give low values 0.999 | S. cerevisiae deletion strains, locus YKL085W, strain MDH1 (second series), hits give low values 0.998 | S. cerevisiae deletion strains, locus YKL085W, strain MDH1, hits give low values 0.998 | S. cerevisiae deletion strains, locus YKL160W, strain elf1, hits give low values 1.02 | S. cerevisiae deletion strains, locus YKL190W, strain CNB1, hits give low values 1 | S. cerevisiae deletion strains, locus YKR001C, strain vps1, hits give low values 1.02 | S. cerevisiae deletion strains, locus YKR026C, strain gcn3, hits give low values 0.991 | S. cerevisiae deletion strains, locus YKR091W, strain srl3, hits give low values 0.996 | S. cerevisiae deletion strains, locus YLL001W, strain dnm1, hits give low values 1.01 | S. cerevisiae deletion strains, locus YLL026W, hits give low values 0.994 | S. cerevisiae deletion strains, locus YLL041C, strain sdh2, hits give low values 0.989 | S. cerevisiae deletion strains, locus YLR027C, strain aat2, hits give low values 0.997 | S. cerevisiae deletion strains, locus YLR039C, strain RIC1, hits give low values 1.06 | S. cerevisiae deletion strains, locus YLR058C, strain SHM2, hits give low values 1.01 | S. cerevisiae deletion strains, locus YLR102C, strain apc9, hits give low values 1.01 | S. cerevisiae deletion strains, locus YLR113W, strain HOG1, hits give low values 0.99 | S. cerevisiae deletion strains, locus YLR221C, strain rsa3, hits give low values 1.04 | S. cerevisiae deletion strains, locus YLR258W, strain gsy2, hits give low values 1 | S. cerevisiae deletion strains, locus YLR262C, strain YPT6 (second series), hits give low values 1.01 | S. cerevisiae deletion strains, locus YLR262C, strain YPT6, hits give low values 1.05 | S. cerevisiae deletion strains, locus YLR268W, strain sec22, hits give low values 0.999 | S. cerevisiae deletion strains, locus YLR320W, strain mms22, hits give low values 1.04 | S. cerevisiae deletion strains, locus YLR330W, strain CHS5, hits give low values 1.01 | S. cerevisiae deletion strains, locus YLR342W, strain FKS1 (second series), hits give low values 1.12 | S. cerevisiae deletion strains, locus YLR342W, strain FKS1, hits give low values 0.974 | S. cerevisiae deletion strains, locus YLR357W, strain rsc2, hits give low values 0.958 | S. cerevisiae deletion strains, locus YLR370C, strain arc18, hits give low values 0.996 | S. cerevisiae deletion strains, locus YLR371W, strain rom2, hits give low values 1.01 | S. cerevisiae deletion strains, locus YLR384C, strain iki3, hits give low values 0.999 | S. cerevisiae deletion strains, locus YLR418C, strain cdc73, hits give low values 0.974 | S. cerevisiae deletion strains, locus YML016C, strain PPZ1, hits give low values 1.01 | S. cerevisiae deletion strains, locus YML032C, strain rad52, hits give low values 1.05 | S. cerevisiae deletion strains, locus YML120C, strain ndi1, hits give low values 0.985 | S. cerevisiae deletion strains, locus YML124C, strain tub3, hits give low values 1.01 | S. cerevisiae deletion strains, locus YMR058W, strain fet3, hits give low values 0.99 | S. cerevisiae deletion strains, locus YMR078C, strain ctf18, hits give low values 1.02 | S. cerevisiae deletion strains, locus YMR125W, strain sto1, hits give low values 0.938 | S. cerevisiae deletion strains, locus YMR129W, hits give low values 0.992 | S. cerevisiae deletion strains, locus YMR205C, strain PFK2, hits give low values 1.03 | S. cerevisiae deletion strains, locus YMR223W, strain ubp8, hits give low values 1.06 | S. cerevisiae deletion strains, locus YMR231W, strain pep5, hits give low values 0.983 | S. cerevisiae deletion strains, locus YMR263W, strain SAP30, hits give low values 1.02 | S. cerevisiae deletion strains, locus YMR307W, strain GAS1, hits give low values 1.1 | S. cerevisiae deletion strains, locus YNL067W, strain RPL9B, hits give low values 0.998 | S. cerevisiae deletion strains, locus YNL071W, strain lat1, hits give low values 0.986 | S. cerevisiae deletion strains, locus YNL128W, strain TEP1, hits give low values 0.985 | S. cerevisiae deletion strains, locus YNL153C, strain GIM3, hits give low values 1 | S. cerevisiae deletion strains, locus YNL183C, strain NPR1, hits give low values 0.982 | S. cerevisiae deletion strains, locus YNL209W, strain ssb2, hits give low values 0.999 | S. cerevisiae deletion strains, locus YNL233W, strain BNI4, hits give low values 1.02 | S. cerevisiae deletion strains, locus YNL248C, strain rpa49, hits give low values 0.976 | S. cerevisiae deletion strains, locus YNL250W, strain rad50, hits give low values 1.02 | S. cerevisiae deletion strains, locus YNL271C, strain bni1, hits give low values 1.03 | S. cerevisiae deletion strains, locus YNL298W, strain CLA4, hits give low values 1.02 | S. cerevisiae deletion strains, locus YNL307C, strain MCK1, hits give low values 1.03 | S. cerevisiae deletion strains, locus YNL322C, strain KRE1 (second series), hits give low values 0.991 | S. cerevisiae deletion strains, locus YNL322C, strain KRE1, hits give low values 1.01 | S. cerevisiae deletion strains, locus YNR049C, strain mso1, hits give low values 0.993 | S. cerevisiae deletion strains, locus YNR052C, strain pop2, hits give low values 1.01 | S. cerevisiae deletion strains, locus YOL006C, strain TOP1, hits give low values 1.07 | S. cerevisiae deletion strains, locus YOL012C, strain htz1 1.19 | S. cerevisiae deletion strains, locus YOL147C, strain pex11, hits give low values 1.01 | S. cerevisiae deletion strains, locus YOR001W, strain rrp6, hits give low values 0.968 | S. cerevisiae deletion strains, locus YOR061W, strain CKA2, hits give low values 1.02 | S. cerevisiae deletion strains, locus YOR069W, strain VPS5, hits give low values 1.01 | S. cerevisiae deletion strains, locus YOR070C, strain gyp1, hits give low values 0.994 | S. cerevisiae deletion strains, locus YOR080W, strain dia2, hits give low values 0.995 | S. cerevisiae deletion strains, locus YOR083W, strain WHI5, hits give low values 1.03 | S. cerevisiae deletion strains, locus YOR106W, strain vam3, hits give low values 0.998 | S. cerevisiae deletion strains, locus YOR136W, strain idh2, hits give low values 1.02 | S. cerevisiae deletion strains, locus YOR144C, strain elg1, hits give low values 1 | S. cerevisiae deletion strains, locus YOR184W, strain ser1, hits give low values 1.08 | S. cerevisiae deletion strains, locus YOR231W, strain MKK1, hits give low values 1 | S. cerevisiae deletion strains, locus YOR265W, strain rbl2, hits give low values 1 | S. cerevisiae deletion strains, locus YOR270C, strain vph1, hits give low values 0.956 | S. cerevisiae deletion strains, locus YOR290C, strain snf2, hits give low values 1 | S. cerevisiae deletion strains, locus YOR316C, strain cot1, hits give low values 1.01 | S. cerevisiae deletion strains, locus YPL051W, strain arl3, hits give low values 1.02 | S. cerevisiae deletion strains, locus YPL055C, strain LGE1, hits give low values 0.991 | S. cerevisiae deletion strains, locus YPL078C, strain atp4, hits give low values 1 | S. cerevisiae deletion strains, locus YPL106C, strain sse1, hits give low values 1.01 | S. cerevisiae deletion strains, locus YPL240C, strain hsp82, hits give low values 0.997 | S. cerevisiae deletion strains, locus YPL241C, strain CIN2, hits give low values 1.01 | S. cerevisiae deletion strains, locus YPL256C, strain CLN2, hits give low values 0.985 | S. cerevisiae deletion strains, locus YPR119W, strain clb2, hits give low values 1 | S. cerevisiae deletion strains, locus YPR141C, strain kar3, hits give low values 1.02 | S. cerevisiae deletion strains, locus YPR163C, strain tif3, hits give low values 1.01 | S. cerevisiae deletion strains, locus YPR167C, strain met16, hits give low values 1 | S. cerevisiae deletion strains, strain wtn01, hits give low values 0.992 | S. cerevisiae strains, strain wild type, hits give low values 1.02
